# Source: the supplement of paper PMC3724861
# The entries come from a sample that favours hits as a whole. How many sequences the whole screen found active is unknown. Unmarked numbers belong to inactive results.
# Tested on: T1, Caupolican (Caup) homeodomain DNA-binding domain
# T1 sequence: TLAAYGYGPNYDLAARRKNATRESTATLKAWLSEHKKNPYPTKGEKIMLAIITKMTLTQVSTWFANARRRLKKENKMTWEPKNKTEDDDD
# Assay: PBM E-score (8-mer, recovered from the published 9-mer minima) (E-score (dimensionless, -0.5 to 0.5)); Drosophila protein; higher = stronger relative binding preference, active = 0.31 or more
# How it was run: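 Caup's homeodomain DNA-binding domain (residues 214-303) was made by in vitro transcription and translation and applied at 100 nM to custom-designed protein binding microarrays. Each value is an enrichment score that gives relative binding preference for a short DNA word, with higher meaning stronger. The 8-mer values were recovered from published 9-mer scores, each of which was the minimum of its two constituent 8-mer scores. A cutoff of 0.31 marks candidate sites.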
row,Sequence,PBM E-score
1,GTATGACA,0.312 (active)
2,AAGGTCTC,-0.0943
3,CCTGTTCA,0.15
4,CGGGAAAA,-0.0322
5,CTCATAAG,0.0492
6,TGCGACAA,0.148
7,TCGTGTAA,0.363 (active)
8,AATGTACA,0.407 (active)
9,AACAATGT,0.345 (active)
10,AATGTCCC,0.0508
11,AGAGTAGG,0.00327
12,AGCACGCC,-0.187
13,GCATGGAA,-0.00398
14,CCTCACAA,-0.0288
15,CTCGTACC,0.0909
16,CGCGTACC,-0.0687
17,ACACATAA,0.291
18,CGATCAAA,-0.00998
19,CACAAGCA,0.15
20,CGTTGTCA,0.251
21,AGAACAGG,0.139
22,CGTACCAA,0.0356
23,AATCTCAG,0.0346

row,Sequence,PBM E-score
1,GATTGTAA,0.205
2,AGTAACAC,0.24
3,ACAAGTTA,0.325 (active)
4,ACAACAGC,0.214
5,GCTTCCAC,-0.182
6,ATAGACTA,0.115
7,CTACAGGA,0.245
8,CGTCTGTC,0.0202
9,AGCCTACT,-0.116
10,GCATAACA,0.255
11,CACATTAC,0.141
12,GTAGATAA,0.14
13,AAGTATCC,-0.0551
14,AGACACAT,0.213
15,GAATTATA,0.109
16,ACATGTAA,0.468 (active)
17,GAGCGGCA,-0.199
18,AAGTATCG,0.134
19,GTGTCAAC,0.272
20,ATCATGTA,≥ 0.435 (active)
21,GCTTACAA,0.22
22,CCCCAAAC,-0.0197
23,CTAGAGCA,-0.132

row,Sequence,PBM E-score
1,AAATACAA,0.327 (active)
2,AAACTACC,0.168
3,AATGAACC,-0.0632
4,ACCCCATC,-0.158
5,GCTCCACC,-0.174
6,ACCCCGCA,-0.142
7,GGTGGCCA,-0.164
8,ATTGCGGC,-0.0444
9,AGTTGTAT,0.231
10,ATTTAGTC,0.0884
11,CGACAACG,0.168
12,TACAAGCA,≥ 0.384 (active)
13,GCGGGTAA,-0.02
14,CCTCCACA,-0.164
15,GACAAAAC,0.137
16,CACAGTAA,0.122
17,GACCGAGA,-0.103
18,ACAAGAAT,0.307
19,CGATGTCC,0.143
20,AGACATGA,0.341 (active)
21,ACTTGTTG,0.29
22,AACAAGCC,0.176
23,CGTGTCAA,0.282

row,Sequence,PBM E-score
1,GTACATGA,0.435 (active)
2,ACATGCGC,0.288
3,CTATAACA,0.257
4,AACTACAC,0.355 (active)
5,TACGAACA,0.31 (active)
6,CATGTCCC,0.33 (active)
7,CATGGATA,0.157
8,AAAGGATA,0.105
9,TGACAGCA,0.185
10,CGTCGTTC,0.0474
11,AGGTTACA,0.191
12,GTACACGA,0.427 (active)
13,ACGACTTC,0.0231
14,GCCGGGGA,-0.241
15,CCAATGTC,0.0611
16,GGCTAAAC,-0.0281
17,GACAACAC,0.352 (active)
18,AGCACACG,0.042
19,CCTTGTCC,0.171
20,AATACTCG,0.138
21,ACAACTTG,0.271
22,GACATGTC,0.437 (active)
23,CTGTTAAA,0.108

row,Sequence,PBM E-score
1,ATTACATG,0.447 (active)
2,ATGTTGAC,0.322 (active)
3,TGACATCA,≥ 0.333 (active)
4,AAGGGTTC,-0.134
5,AAACACGG,0.257
6,CAACAAGC,0.202
7,GTATTACA,0.288
8,CTACATTA,0.199
9,CACTCCCC,-0.125
10,ACGTCACG,0.0623
11,ATATCTAC,0.166
12,CCTTGTCA,0.342 (active)
13,CACTGGAG,-0.159
14,AAATGTTG,0.201
15,AACACGGG,0.32 (active)
16,TTGTAAAA,0.275
17,AGATTAGC,-0.0125
18,GGATACCC,-0.15
19,ACCGACTA,0.0195
20,TACATGGA,0.413 (active)
21,AGTGAATG,0.0689
22,TCATGGAA,0.0375
